Assay outcomes (PubChem)
A selection: hits, their analogues and other compounds. The true share with any hit is near 2.6%.
Prx2 Sm inh – inhibitors of Schistosoma mansoni peroxiredoxin 2. S. mansoni Prx2 activity coupled to TGR/GSH (TGR is thioredoxin glutathione reductase), NADPH fluorescence loss, qHTS. Potency, µM. 65,000 compounds, 0.07% hits. AID 448
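Prx2 activity was followed as the loss of NADPH fluorescence (ex 365/em 450 nm), read every 30 sec for 8 min after H2O2 start. The enzyme mix (50 nM Prx2, 25 nM TGR, GSH, NADPH; pH 7.4 phosphate buffer) was incubated with compound for 15 min at room temperature first.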
AmpC inh det – AmpC beta-lactamase inhibition, detergent assay | AID 584 | 71,000 compounds, 0.09% hits | purified AmpC, nitrocefin hydrolysis with detergent | P00811 | Potency, µM (series often up to 28.7 µM); active = well fitted curve in the direction sought with a large enough effect; inconclusive = small, poorly fitted or top-dose-only effect
Target sequence (P00811 whole entry, looked up): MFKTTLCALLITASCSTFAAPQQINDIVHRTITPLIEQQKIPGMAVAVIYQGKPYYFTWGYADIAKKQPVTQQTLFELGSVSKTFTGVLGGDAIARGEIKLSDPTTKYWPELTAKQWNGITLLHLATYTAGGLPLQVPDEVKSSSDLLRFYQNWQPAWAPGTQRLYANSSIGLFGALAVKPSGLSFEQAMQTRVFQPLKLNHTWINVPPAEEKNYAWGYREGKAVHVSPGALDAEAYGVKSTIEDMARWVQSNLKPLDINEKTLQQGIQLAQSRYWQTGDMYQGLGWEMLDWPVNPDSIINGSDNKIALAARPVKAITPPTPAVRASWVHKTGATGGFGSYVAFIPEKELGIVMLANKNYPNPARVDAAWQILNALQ
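E. coli AmpC (5.3 nM) in 20 mM phosphate pH 7.0 with 0.01% Triton X-100, preincubated 15 min RT with compound; nitrocefin (2 uL of 800 uM stock) hydrolysis followed by 480 nm absorbance every 20 s over 4 min.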
AmpC inh no det – AmpC beta-lactamase inhibition, detergent-free assay; P00811; 71,000 compounds, 1.8% hits; AmpC nitrocefin hydrolysis, absorbance 480 nm, no detergent; Potency, µM (doses to about 28.7 µM)
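Enzyme, pH 7.0 phosphate. Compound titrations were pre-incubated with AmpC for 15 min at room temperature before nitrocefin (stock 800 uM) addition; product formation was recorded at 480 nm every 20 s for 4 min.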
Anthrax LT inh – anthrax lethal toxin internalization inhibition. Potency, µM (series often up to 40 µM), most hits filed as inhibitors. AID 912. Cells, anthrax lethal toxin internalization, FRET ratio (460/530). 70,000 compounds, 0.67% hits; also: nearly all actives have a fitted effect of over 50% in size
Each line names hits and unclear results; the compound was inactive in the other large screens; ! = repeats disagree; [ ] = another dose, or the depositor's remark. Unless noted, calls follow the shape of the full dose curve.

Nc1c(C(=O)Nc2ccc3c(c2)OCCO3)nnn1CCc1ccccc1	AmpC inh no det 3.98µM[single pt active], Anthrax LT inh inconclusive
Nc1nc(-c2ccco2)nc(N2CCCCC2)n1	none
COCCNC(=O)CN1C(=O)COc2ccc(Cl)cc21	none
CC1=N[C@@](C)(COC(=O)[C@]2(C)N[C@](C)(CO)CO2)COC1=O	none
COc1cc2cc3c4cc(OC)c(OC)cc4cc[n+]3c(C)c2cc1OC	Prx2 Sm inh inconclusive
CCOC(=O)CCN1C(=O)[C@H]2[C@H]3[C@H](O)[C@H](O)C/C(=N/OCC(C)C)[C@H]3CC[C@@H]2C1=O	none (no result: Prx2 Sm inh, AmpC inh det, AmpC inh no det)
CCOC(=O)OCC	none (no result: Prx2 Sm inh)
O=C(Cn1ncc2c(=O)oc3ccccc3c21)N1CCN(C(=O)c2ccco2)CC1	Prx2 Sm inh inconclusive
C[C@]12CC[C@H](O)C[C@@H]1CC[C@H]1[C@H]2CC[C@]2(C)[C@H](C(=O)CO)CC[C@@H]12	Anthrax LT inh inconclusive
COc1ccc(-c2cc(CCCC(=O)NCCc3ccc(OC)cc3OC)no2)cc1	none (no result: Anthrax LT inh)
COc1ccc(CNC(=O)Cc2nn(C)c(=O)c3ccccc23)cc1	none
O=C1C=C[C@@H](O)[C@H]2[C@@H]3C(=O)N(Cc4ccc5c(c4)OCO5)C(=O)[C@@H]3CC[C@H]12	none (no result: Prx2 Sm inh, AmpC inh det, AmpC inh no det)
Cn1nc(CC(=O)NC2CCCCCC2)c2ccccc2c1=O	AmpC inh no det 3.16µM[single pt active], Anthrax LT inh inconclusive
N#Cc1cccc(-c2nccc(NCc3ccccc3)n2)c1	none
CC(=O)c1ccc(OCC(O)CN2CCN(Cc3ccccc3)CC2)cc1 (stereo unspecified)	AmpC inh no det 4µM[single pt active]
CCN(CC)CCCN1C(=O)C(O)=C(C(C)=O)C1c1ccc(OC)cc1OC (stereo unspecified)	AmpC inh no det 4µM[single pt active]
COc1ccc(NC(=O)N2CCC3(CC2)CCN(C(=O)c2ccco2)CC3)cc1	none
O=C(NCCN1C(=O)C2C3C=CC(C3)C2C1=O)Nc1ccc(Br)cc1 (stereo unspecified)	AmpC inh no det 3.98µM[single pt active]
CCOc1ccc(-c2nc(-c3ccc(OC)c(OC)c3)no2)cc1OCC	none (no result: Anthrax LT inh)
c1ccc2c(N3CCCCC3)nc(N3CCCC3)nc2c1	Anthrax LT inh 10µM
CCCCCC[C@@H]([C@H](C)O)n1cnc2c(N)ncnc21	none
CCOC(=O)c1cnc2c(C#N)c(C)nn2c1C	none
CC(C)/C(=N/[N+](C)(C)C)c1ccccc1	none
COC(=O)[C@@]1(Cc2ccccc2)[C@H]2c3cc(C(=O)N4CCCC4)n(Cc4nc5ccccc5[nH]4)c3C[C@H]2CN1C(=O)c1ccccc1	Anthrax LT inh inconclusive
O=C(Nc1cccc(Cl)c1)c1ccc2c(=O)n3c(nc2c1)CCCCC3	Anthrax LT inh 12.6µM
Cc1ccc(C2CC(c3ccccc3C)n3nc(N)nc3N2)cc1 (stereo unspecified)	AmpC inh no det 3.98µM[single pt active]
Cc1ccc([C@@H](O)c2cnc(C)n2Cc2ccccc2)cc1	none
CCSC1(SCC)N=C(N)C2(C#N)C(c3ccc(OC)c(OC)c3OC)C12C#N (stereo unspecified)	Anthrax LT inh 10µM
CCOC(=O)N1CCN(c2c(NC3CCN(Cc4ccccc4)CC3)c(=O)c2=O)CC1	AmpC inh no det 4µM[single pt active]
COc1ccc(C2CC(=O)N3CN(Cc4ccco4)CSC3=C2C#N)cc1 (stereo unspecified)	Anthrax LT inh inconclusive
O=c1c(-c2cccs2)nc2cncnc2n1-c1ccccc1	Anthrax LT inh inconclusive
CCOc1cc(C2CC(=O)N3CN(C4CCCCC4)CSC3=C2C#N)ccc1O (stereo unspecified)	AmpC inh no det 2.51µM
COCC(=O)N1CCC[C@@]2(CCN(C(c3ccccc3)c3ccccc3)C2)C1	none
O=C(CSc1nc2ccccc2s1)c1sc2sc3ccccc3[n+]2c1O	AmpC inh no det 3.98µM[single pt active], Anthrax LT inh inconclusive
O=C(CCCOc1ccccc1)Nc1nnc(C2CCCO2)s1 (stereo unspecified)	AmpC inh no det 10µM[single pt active]
COc1cccc(NC(=O)CN2C(=O)COc3ccc(Cl)cc32)c1	Anthrax LT inh 16µM
O=C(Cn1c(=O)sc2ccccc21)Nc1ccc(S(=O)(=O)N2CCCCC2)cc1	AmpC inh no det 6.3µM
Cc1cc(C)nc(NS(=O)(=O)c2ccc(NC(=O)Cn3c(=O)oc4ccccc43)cc2)n1	AmpC inh no det 4µM[single pt active]
Cc1cccc(NC(=O)C2CCN(S(=O)(=O)c3cccc4nsnc34)CC2)n1	none
O=Cc1ccc(C(=O)O)cc1	none (no result: Prx2 Sm inh)
COc1cc(C2CC(=O)N3CN(Cc4ccco4)CSC3=C2C#N)ccc1OCc1ccccc1 (stereo unspecified)	AmpC inh no det 3.98µM[single pt active], Anthrax LT inh inconclusive
CCOC(=O)c1c(C)n(C)c2ccc(OCC(O)Cn3nc(C)c(Br)c3C)cc12 (stereo unspecified)	Anthrax LT inh 10µM
